FMDV antiviral: High Throughput Screening for Foot and Mouth Disease Virus Antivirals | Potency, µM (series often up to 57.9 µM), inactives show at the top dose activity change, negative = inhibition, hits mostly inhibitors | AID 1159524, 2015 | actives 1.2% (n = 410,000) | FMDV antiviral cell-based qHTS; calls by dose curve; tested in HEK293T cells; further: read-out not given here; potency means the concentration at half of the fitted maximal effect; nearly all actives have a fitted effect of over 45% in size
HCV inhibitor: qHTS Assay for Inhibitors of Hepatitis C Virus (HCV) | Huh7.5.1 HCVcc-Cre infection, luciferase reporter, 44 h | Potency, µM (highest dose often 41.8 µM), for inactives: top-dose activity change, negative = inhibition, most hits filed as inhibitors | actives 3.4% (n = 340,000) | AID 651820, 2012; further: potency means the concentration at half of the fitted maximal effect
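Compounds are dispensed onto cells plated 4 h earlier at 1,000 per well, with HCVcc-Cre virus (about 0.5 moi) added next. Following 44 h of culture, luminescent signal is measured for 15 sec after 15 min with substrate at room temperature.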
Vaccinia Venus: qHTS for Stage-Specific Inhibitors of Vaccinia Orthopoxvirus: Venus Reporter Primary qHTS; Potency, µM (titrated, usually from 36.5 µM), for the others: top-dose activity change, negative = inhibition, most hits filed as inhibitors; Vaccinia virus Venus reporter expression, fluorescence; actives 0.46% (n = 330,000); calls by dose curve; tested in A549 cells; further: potency means the concentration at half of the fitted maximal effect; nearly all actives have a fitted effect of over 30% in size
HCMV antiviral: qHTS Assay for inhibitors of the human cytomegalovirus (HCMV); HFF cells, HCMV-luciferase reporter, 72 h; hits give low values; activity change, negative = inhibition, % at 57.5 µM; AID 1259415, 2018; actives 4.5% (n = 410,000); in the data active means activity change below about -60%; inconclusive means no clear call, values can overlap the other calls; inactive means above about -39%
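After 16 h attachment at 37C, HFF cells received test compound and HCMV-luciferase (1 PFU/cell); reporter luminescence read 72 h later, data normalized against buffer-only and known inhibitor Salinomycin.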
Giardia FBPA inh: qHTS Assay for Inhibitors of Fructose-1,6-bisphosphate Aldolase from Giardia Lamblia | purified Giardia FBPA | Potency, µM (doses to about 59.6 µM), inactives show at the highest dose activity, negative = inhibition, actives largely listed as inhibitors | actives 0.71% (n = 290,000) | AID 2451, 2010; further: potency means the concentration at half of the fitted maximal effect; nearly all actives have a fitted effect of over 55% in size
Target sequence (A8B2U2 whole entry, looked up): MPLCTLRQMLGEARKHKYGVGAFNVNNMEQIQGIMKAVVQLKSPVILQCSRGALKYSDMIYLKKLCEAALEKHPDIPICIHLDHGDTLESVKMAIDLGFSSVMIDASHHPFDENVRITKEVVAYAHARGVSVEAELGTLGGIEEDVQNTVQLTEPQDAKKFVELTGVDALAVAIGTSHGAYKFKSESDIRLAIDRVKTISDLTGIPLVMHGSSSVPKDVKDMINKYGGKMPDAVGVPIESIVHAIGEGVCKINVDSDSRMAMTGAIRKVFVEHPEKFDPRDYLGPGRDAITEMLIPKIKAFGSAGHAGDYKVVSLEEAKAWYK
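40 nM FBPA preincubated 10 min at RT with compound (up to 57.5 uM final), then substrate plus GAPDH/TPI/NAD/arsenate coupling and diaphorase/resazurin added. Fluorescence read after 20 min at RT, 525/598 nm.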
VACV mCherry inh: qHTS for Stage-Specific Inhibitors of Vaccinia Orthopoxvirus: mCherry Reporter Primary qHTS; Potency, µM (doses to about 36.5 µM), without a hit: top-dose activity change, negative = inhibition, most hits filed as inhibitors; AID 720579, 2013; Vaccinia virus mCherry reporter infection, fluorescence; actives 0.63% (n = 310,000); calls by dose curve; tested in A549 cells; further: potency means the concentration at half of the fitted maximal effect; nearly all actives have a fitted effect of over 35% in size
Active calls of the source: *; i = inactive; u = inconclusive; x = no result shown; ! = not active in a repeat; [ ] = another dose, or the depositor's remark. The list is not random: actives were taken first. Their share in the collection is about 7.5%. Unless noted, the call rests on the fitted dose curve; in most records, active means well fitted curve in the direction sought with a large enough effect; inconclusive means small, poorly fitted or top-dose-only effect, or another doubt; inactive means no such curve, though single readings can be large; an effect the other way counts as inactive or inconclusive. On the % scale 0 is the no-effect control and ±100 the full control effect.

SMILES	FMDV antiviral	HCV inhibitor	Vaccinia Venus	HCMV antiviral	Giardia FBPA inh	VACV mCherry inh
CCn1c(COc2cc(C)cc(C)c2)nnc1SCC(=O)N1CCN(c2ccccc2)CC1	u	u	x	u	6.4%	x
COc1ccc(C2=NCCn3c2c2ccc(OC)cc2[n+]3[O-])cc1	x	x	x	31.9	x	x
N#CC1=C(SCC(=O)c2ccccc2)NC2=C(C(=O)CCC2)C1c1ccco1 (stereo not given)	-11.9%	11.2µM*	u	106.1	-12.8%	u
Nc1ncnc2c1ncn2[C@@H]1O[C@H](CO)[C@H](O)[C@H]1O	x	x	x	x	-2.7%	x
CC1=C(C(=O)Nc2cccc(C(=O)NC3CCCC(C)C3C)c2)SCCO1 (stereo not given)	-21.9%	12.6µM*	0.0%[7.34 µM]	0.0	x	3.6%[7.34 µM]
C[C@@H](C(=O)NC1CCCCC1)N1C(=O)N2CCc3c([nH]c4ccccc34)[C@@]2(C)C1=O	u	0.562µM*	-13.0%	9.9	-10.5%	-11.3%
CC(C)C(=O)Nc1cccc(NC(=S)NC(=O)c2ccc(Cl)cc2)c1	u	u	x	-73.4*	-23.0%	x
CCC(=O)NC(c1ccc(Cl)cc1Cl)c1ccc2cccnc2c1O (stereo not given)	-6.3%	2.51µM*	u	-102.5*	u	2µM*
CCn1c(CC(=O)Nc2ccc(Cl)c(Cl)c2)nnc1SCc1ccc(Cl)cc1	-22.4%	9.4%	-0.9%	-100.3*	-1.9%	x
CCN(CC)S(=O)(=O)c1ccc(OC)c(NC(=O)CSc2ccccc2)c1	13.1%	-23.9%	-13.5%	30.9	-5.3%	-21.0%
CCCCN1CC(COCc2ccccc2)Oc2cccc(Sc3ccc(OC)c(OC)c3)c2S1(=O)=O (stereo not given)	x	x	x	5.5	x	x
Cc1nc(C(N)=O)c(N)n1CCc1ccccc1	14.0%	29.7%	-11.3%	77.6	1.7%	-14.8%
COc1cc2c(C#N)c(N3CCN(c4ccccc4OC)CC3)nc(N)c2c(N)n1	39.8µM*	u	u	-28.3	u	x
COc1ccccc1N1CCN(C(=O)c2cc3sccc3n2C)CC1	-24.7%	u	-17.4%	-76.3*	x	-8.2%
COC(=O)c1cn(C(=O)c2cccc(Br)c2)c2ccccc12	-15.3%	-0.8%	x	46.5	6.8%	x
O=C(NCc1ccccc1)C1=C[C@H](C2CCCCC2)C[C@H](OCc2ccc(CO)cc2)O1	-3.9%	13.9%	u	-83.6*	-2.1%	i
O=C(c1ccc2c(c1)CCN2S(=O)(=O)c1ccc(Cl)cc1)N1CCN(c2ccc(F)cc2)CC1	-26.9%	x	-22.1%	u	x	-19.6%
CCOc1ncccc1C(=O)Nc1cc(S(=O)(=O)N(CC)CC)ccc1N1CCOCC1	u	u	x	-65.9*	x	x
CC1CCCCN1CCCNC(=O)Cn1ncc2c3ccccc3n(Cc3ccccc3F)c2c1=O (stereo not given)	-25.0%	x	u	-74.5*	x	-28.0%
CCN1C(=NCCN2CCOCC2)N[C@@H](c2ccccc2)C(C(=O)OC)=C1C	-16.4%	24.6%	-6.5%	u	16.7%	-12.1%
CC(C)(C)c1ccc(OCCn2c(CCNC(=O)C3CCCCC3)nc3ccccc32)cc1	x	x	u	x	x	-23.2%
c1ccc(CC2CCN(c3ncnc4sccc34)CC2)cc1	u	3.98µM*	-15.7%	-85.3*	-1.3%	-6.7%
COc1cccc(-c2ccc(O)c(CNCc3cccc(OC)c3OC)c2)n1	-2.9%	x	-10.5%	x	x	-15.2%
CC(C)(C)c1ccc(Oc2ccc(NC(=O)c3ccco3)cn2)cc1	u	7.94µM*	x	-103.4*	-4.8%	x
Cc1ccc(/C=N/n2nnnc2N)cc1	40.0%	17.5%	-2.6%	33.3	x	-2.1%
SMILES	FMDV antiviral	HCV inhibitor	Vaccinia Venus	HCMV antiviral	Giardia FBPA inh	VACV mCherry inh
Cc1coc2c(C)c3oc(=O)c(CCC(=O)NCCC(=O)O)c(C)c3cc12	-10.4%	16.2%	-7.9%	16.6	8.3%	i
COc1ccc(N2CCN(c3ncnc4c3[nH]c3ccccc34)CC2)cc1	3.98µM*	5.62µM*	u	-91.7*	-3.4%	x
CCOc1cc(C(=O)NN=C2CCCC2)cc(OCC)c1OCC	-18.4%	-26.8%	x	-75.9*	0.8%	x
Cc1ccc(C(=O)N2CCN(c3ncnc4c(C)csc34)CC2)cc1	-21.9%	u	-1.4%	4.2	-1.3%	i
O=C(c1[nH]ncc1-c1cccc(Br)c1)C1CO1 (stereo not given)	35.5µM*	u	-15.4%	15.3	-15.7%	i
CCOC(=O)/C=c1\s/c(=C\c2c(OC)ccc3ccccc23)c(=O)n1CC(=O)NCC1CCCO1 (stereo not given)	-4.9%	u	x	-94.7*	0.3%	x
CC(C)(C)c1ccc(Oc2ccc(NC(=O)c3cccs3)cn2)cc1	12.6µM*	u	u	u	-9.0%	-16.6%
O=C(NC1CC1)c1ccc2nc([C@@H]3O[C@H](CO)[C@H](O)[C@H](O)[C@H]3O)[nH]c2c1	-4.9%	x	2.9%	-0.2	x	2.0%
CC(NC(=O)C1CCCN(C(=O)c2ccc(Cl)cc2)C1)c1cccc(C(F)(F)F)c1 (stereo not given)	u	u	x	3.7	x	x
CCc1ccc(N2C(=O)c3sc4nnc(-c5ccccc5)c(=O)n4c3C2=O)cc1	0.0%	-15.6%	-15.9%	-77.2*	-1.9%	x
CCN(CC)CCCNc1ccc2ncn3c4ccc(O)cc4c(=O)c1c23	u	u	u	-89.8*	x	0.891µM*
CCN(CC)CCNC(=O)c1ccc(NC(=O)c2ccc(COc3ccccc3)cc2)cc1	-5.8%	11.2µM*	-19.4%	u	x	i
CC(=O)N1CCSc2ccc(S(=O)(=O)Nc3cccc(C)c3)cc21	-22.3%	14.1µM*	11.0%[7.34 µM]	u	x	2.4%[7.34 µM]
CCc1cc(=O)oc2c3c(cc(OCC(=O)N[C@H](C(=O)O)[C@H](C)CC)c12)OC(C)(C)CC3	14.4%	1.2%	-18.8%	u	3.0%	-1.1%
O=C1N=c2ccccc2=C1c1[nH]c(=S)[nH]c1O	-8.7%	16.2%	-17.4%	49.8	1.7%	-21.1%
COc1ccc2nc(-c3ccccn3)[nH]c2c1	29.8%	5.6%	x	30.0	2.2%	x
CCn1c(=O)cc(OCC(=O)NCCC(C)C)c2ccccc21	-20.3%	-6.8%	-4.8%	39.0	-0.1%	-5.2%
CC(=O)Nc1sc(N/N=C/c2ccc(O)cc2)nc1-c1ccc(C)cc1	43.6%	u	x	58.5	-29.1%	x
Cc1ccc(SCCN2CCN(CCc3ccccc3)CCC2=O)cc1	-5.2%	2.24µM*	-18.1%	17.0	2.0%	-1.4%
Cc1nn2c(COc3ccc(NC(=O)c4ccccc4Cl)cc3)nnc2c2ccccc12	-28.2%	u	-29.5%	-18.4	0.6%	i

From PubChem
